“And” between values parts separate entries of the source, which are not always exact repeats. Equal values may be shown once. Results filed as inconclusive are left out. For part of these data: Measured potencies and affinities stand elsewhere. The source made the active and inactive calls. Unless noted, no rule for the calls is given here.
Assays:
[1] = P. berghei load reduction in hepatocytes – cell-based, HepG2, luciferase luminescence, HepG2 viability, primary screen (AID 624349; in the data active = parasite load remaining mostly below about 12%, no sharp cut-off; inactive = mostly above about 10%;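 also: 100% = mean of DMSO negative control wells on the same plate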); settings: P. berghei liver stage in HepG2, luciferase luminescence, concentration not given here; parasite load remaining: stronger effect = lower value; viability: measured here: HepG2 viability without parasites
[2] = EMT-state selective cytotoxicity in co-culture – imaging, PC-3E GFP, TEM4-18 mCherry, primary screen (AID 1345086;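 active = compounds killing one labelled cell type while sparing the other, by normalised counts and ratio limits, not self-fluorescent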;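 as to all read-outs here: cells exposed to compound for 72 h before imaging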;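 as to red/green cell ratio (normalised): normalised mesenchymal count divided by normalised epithelial count so high means epithelial killing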); settings: PC-3E GFP / TEM4-18 mCherry co-culture, imaging cell counts, at 1 µM; for red/green cell ratio (normalised): actives lie on both sides
[3] = tested on: Aerobactin synthetase IucA (Klebsiella pneumoniae hvKP1); assay: IucA enzyme inhibition, primary screen, biochemical, Spectrum library (AID 1346200); settings: malachite green pyrophosphate, A620, at 8 µM, stronger effect = lower value;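 also: 100% = wells without compound and 0% = wells lacking enzyme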
[4] = blockers of MitoPT in mitochondria (AID 1580); settings: isolated mitochondria, permeability transition inhibition
[5] = blockers of polyQ-driven CASP3 activation – cell-based (AID 1583); settings: polyglutamine-induced caspase-3 activation, cell assay; stronger effect = higher value;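 tested at 10 µM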
[6] = yeast 75Q aggregation reduction – 75Q-TubU reporter (AID 1593); settings: Yeast 75Q polyglutamine aggregation reporter
[7] = restoration of touch response, mutant HTT neurons – whole organism, C. elegans mechanosensory neurons, N-terminal huntingtin (AID 1599); settings: C. elegans polyQ-huntingtin mechanosensory neurons, stronger effect = higher value
[8] = blockers of cytochrome c efflux from mitochondria – biochemical, purified mitochondria (AID 1603); settings: stronger effect = lower value;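 also: mouse liver mitochondria challenged with calcium chloride; signal normalized to the plate average as 100%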
[9] = polyglutamine aggregate formation blockers (AID 1604); settings: polyglutamine-induced protein aggregation inhibition assay; stronger effect = higher value; tested at 2.5 µM
[10] = glutamate transport activators, MN-1 cells, MN-1 cell line (AID 1612); settings: MN-1 motor neuron cells, stronger effect = higher value;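 also: tested at 1 µM final; 0% = mean of DMSO vehicle wells on each plate; positive means more glutamate uptake than control and negative means less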
[11] = 75Q-TubH aggregate inhibition, S. cerevisiae, yeast (AID 1616); settings: S. cerevisiae 75Q-TubH polyglutamine aggregation suppression; stronger effect = higher value
[12] = target: Mitogen-activated protein kinase 7 (Homo sapiens) (UniProt Q13164); assay: Gal4-ERK5 driven luciferase induction – cell-based, HTS, primary screen (AID 1508626;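 active = luciferase signal above three times the same-plate solvent-only control wells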;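 also: luciferase driven by Gal4-ERK5 fusion binding five Gal4 sites before minimal TATA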); settings: HeLa Gal4-ERK5 transactivation, 18 h, at 5 µM, stronger effect = higher value
Mitogen-activated protein kinase 7 (Homo sapiens), sequence (Q13164 whole entry, looked up, the tested form may be a part): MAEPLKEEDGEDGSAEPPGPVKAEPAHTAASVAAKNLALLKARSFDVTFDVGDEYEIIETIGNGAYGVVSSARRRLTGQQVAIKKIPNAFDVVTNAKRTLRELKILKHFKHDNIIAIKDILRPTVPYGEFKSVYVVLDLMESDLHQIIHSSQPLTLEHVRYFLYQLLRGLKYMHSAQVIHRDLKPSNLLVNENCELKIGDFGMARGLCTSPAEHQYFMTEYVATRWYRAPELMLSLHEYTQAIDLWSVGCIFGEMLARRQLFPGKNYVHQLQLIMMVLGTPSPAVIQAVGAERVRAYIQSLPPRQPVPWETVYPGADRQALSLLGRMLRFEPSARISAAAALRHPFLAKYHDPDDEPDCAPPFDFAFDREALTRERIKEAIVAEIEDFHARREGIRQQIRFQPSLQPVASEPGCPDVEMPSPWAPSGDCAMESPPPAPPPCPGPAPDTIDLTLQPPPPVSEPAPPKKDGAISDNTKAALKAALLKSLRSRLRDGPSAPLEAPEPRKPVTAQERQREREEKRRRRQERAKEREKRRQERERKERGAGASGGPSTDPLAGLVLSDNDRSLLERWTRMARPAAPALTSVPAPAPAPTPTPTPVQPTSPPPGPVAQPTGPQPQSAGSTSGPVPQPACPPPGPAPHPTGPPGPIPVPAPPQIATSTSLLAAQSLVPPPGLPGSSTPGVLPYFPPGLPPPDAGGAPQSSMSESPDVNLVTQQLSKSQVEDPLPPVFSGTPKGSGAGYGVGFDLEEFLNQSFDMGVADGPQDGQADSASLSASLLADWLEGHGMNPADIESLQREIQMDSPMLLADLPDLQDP

[13] = compounds altering circadian rhythm period length – cell-based, LOPAC library, luminescence reporter (AID 2774); settings: circadian reporter cells, at 7 µM, actives lie on both sides;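 also: values are relative to mean of DMSO wells on each plate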
[14] = tested on: Hepatitis C virus NS3 helicase; assay: blockers of NS3h binding to ssDNA – biochemical, fluorescence polarization, LOPAC1280 library, primary screen (AID 687035; in the data active = inhibition above about 37%); settings: Purified HCV NS3 helicase, Cy5-dT15 ssDNA binding fluorescence polarization; stronger effect = higher value; concentration not given here
[15] = compounds altering Cy5-DNA-NS3h complex signal – biochemical, LOPAC1280, artefact control for HCV NS3 helicase inhibitor project (AID 687037); settings: Cy5-DNA-NS3h complex fluorescence interference counterscreen
[16] = tested on: Aerobactin synthetase IucA (Klebsiella pneumoniae, hypervirulent); assay: biochemical IucA inhibition screen of LOPAC library by absorbance (AID 1346212); settings: IucA enzyme assay, absorbance (OD) readout; stronger effect = lower value; concentration not given here;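 also: 100% = no compound wells and 0% = no enzyme wells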
[17] = viability loss with induced miR-34 in A549 – imaging, A549 dox-inducible miR-34, nuclei and caspase counts, primary screen (AID 1347080;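 active = compounds whose cell count with miR-34 switched on is under 0.7 times the count with it off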); settings: A549 miR-34 inducible, Hoechst nuclei count, 48 h
[18] = blockers of cellular phospholipid synthesis – cell-based, LOPAC library, screen 4, primary screen (AID 1347384); settings: animal cells, phospholipid biosynthesis inhibition screen; at 10 µM
[19] = galactose survival enhancers in mitochondrial complex I cybrids – cell-based, galactose medium, ATP luminescence, primary screen (AID 1645843;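 active = z-score of at least 1.8 in each of two replicates, scored against plate mean and spread of sample wells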;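 also: positive z means more ATP and so rescue of galactose-driven cybrid death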); settings: complex I mutant cybrid cells, 72 h, stronger effect = higher value
[20] = target: Huntingtin (Homo sapiens) (UniProt P42858); assay: mutant huntingtin aggregation blockers – QA1, dose response (AID 1584); settings: in vitro mutant huntingtin aggregation assay; confirmation test; at 10 µM; stronger effect = lower value
Huntingtin (Homo sapiens), sequence (P42858 whole entry, looked up): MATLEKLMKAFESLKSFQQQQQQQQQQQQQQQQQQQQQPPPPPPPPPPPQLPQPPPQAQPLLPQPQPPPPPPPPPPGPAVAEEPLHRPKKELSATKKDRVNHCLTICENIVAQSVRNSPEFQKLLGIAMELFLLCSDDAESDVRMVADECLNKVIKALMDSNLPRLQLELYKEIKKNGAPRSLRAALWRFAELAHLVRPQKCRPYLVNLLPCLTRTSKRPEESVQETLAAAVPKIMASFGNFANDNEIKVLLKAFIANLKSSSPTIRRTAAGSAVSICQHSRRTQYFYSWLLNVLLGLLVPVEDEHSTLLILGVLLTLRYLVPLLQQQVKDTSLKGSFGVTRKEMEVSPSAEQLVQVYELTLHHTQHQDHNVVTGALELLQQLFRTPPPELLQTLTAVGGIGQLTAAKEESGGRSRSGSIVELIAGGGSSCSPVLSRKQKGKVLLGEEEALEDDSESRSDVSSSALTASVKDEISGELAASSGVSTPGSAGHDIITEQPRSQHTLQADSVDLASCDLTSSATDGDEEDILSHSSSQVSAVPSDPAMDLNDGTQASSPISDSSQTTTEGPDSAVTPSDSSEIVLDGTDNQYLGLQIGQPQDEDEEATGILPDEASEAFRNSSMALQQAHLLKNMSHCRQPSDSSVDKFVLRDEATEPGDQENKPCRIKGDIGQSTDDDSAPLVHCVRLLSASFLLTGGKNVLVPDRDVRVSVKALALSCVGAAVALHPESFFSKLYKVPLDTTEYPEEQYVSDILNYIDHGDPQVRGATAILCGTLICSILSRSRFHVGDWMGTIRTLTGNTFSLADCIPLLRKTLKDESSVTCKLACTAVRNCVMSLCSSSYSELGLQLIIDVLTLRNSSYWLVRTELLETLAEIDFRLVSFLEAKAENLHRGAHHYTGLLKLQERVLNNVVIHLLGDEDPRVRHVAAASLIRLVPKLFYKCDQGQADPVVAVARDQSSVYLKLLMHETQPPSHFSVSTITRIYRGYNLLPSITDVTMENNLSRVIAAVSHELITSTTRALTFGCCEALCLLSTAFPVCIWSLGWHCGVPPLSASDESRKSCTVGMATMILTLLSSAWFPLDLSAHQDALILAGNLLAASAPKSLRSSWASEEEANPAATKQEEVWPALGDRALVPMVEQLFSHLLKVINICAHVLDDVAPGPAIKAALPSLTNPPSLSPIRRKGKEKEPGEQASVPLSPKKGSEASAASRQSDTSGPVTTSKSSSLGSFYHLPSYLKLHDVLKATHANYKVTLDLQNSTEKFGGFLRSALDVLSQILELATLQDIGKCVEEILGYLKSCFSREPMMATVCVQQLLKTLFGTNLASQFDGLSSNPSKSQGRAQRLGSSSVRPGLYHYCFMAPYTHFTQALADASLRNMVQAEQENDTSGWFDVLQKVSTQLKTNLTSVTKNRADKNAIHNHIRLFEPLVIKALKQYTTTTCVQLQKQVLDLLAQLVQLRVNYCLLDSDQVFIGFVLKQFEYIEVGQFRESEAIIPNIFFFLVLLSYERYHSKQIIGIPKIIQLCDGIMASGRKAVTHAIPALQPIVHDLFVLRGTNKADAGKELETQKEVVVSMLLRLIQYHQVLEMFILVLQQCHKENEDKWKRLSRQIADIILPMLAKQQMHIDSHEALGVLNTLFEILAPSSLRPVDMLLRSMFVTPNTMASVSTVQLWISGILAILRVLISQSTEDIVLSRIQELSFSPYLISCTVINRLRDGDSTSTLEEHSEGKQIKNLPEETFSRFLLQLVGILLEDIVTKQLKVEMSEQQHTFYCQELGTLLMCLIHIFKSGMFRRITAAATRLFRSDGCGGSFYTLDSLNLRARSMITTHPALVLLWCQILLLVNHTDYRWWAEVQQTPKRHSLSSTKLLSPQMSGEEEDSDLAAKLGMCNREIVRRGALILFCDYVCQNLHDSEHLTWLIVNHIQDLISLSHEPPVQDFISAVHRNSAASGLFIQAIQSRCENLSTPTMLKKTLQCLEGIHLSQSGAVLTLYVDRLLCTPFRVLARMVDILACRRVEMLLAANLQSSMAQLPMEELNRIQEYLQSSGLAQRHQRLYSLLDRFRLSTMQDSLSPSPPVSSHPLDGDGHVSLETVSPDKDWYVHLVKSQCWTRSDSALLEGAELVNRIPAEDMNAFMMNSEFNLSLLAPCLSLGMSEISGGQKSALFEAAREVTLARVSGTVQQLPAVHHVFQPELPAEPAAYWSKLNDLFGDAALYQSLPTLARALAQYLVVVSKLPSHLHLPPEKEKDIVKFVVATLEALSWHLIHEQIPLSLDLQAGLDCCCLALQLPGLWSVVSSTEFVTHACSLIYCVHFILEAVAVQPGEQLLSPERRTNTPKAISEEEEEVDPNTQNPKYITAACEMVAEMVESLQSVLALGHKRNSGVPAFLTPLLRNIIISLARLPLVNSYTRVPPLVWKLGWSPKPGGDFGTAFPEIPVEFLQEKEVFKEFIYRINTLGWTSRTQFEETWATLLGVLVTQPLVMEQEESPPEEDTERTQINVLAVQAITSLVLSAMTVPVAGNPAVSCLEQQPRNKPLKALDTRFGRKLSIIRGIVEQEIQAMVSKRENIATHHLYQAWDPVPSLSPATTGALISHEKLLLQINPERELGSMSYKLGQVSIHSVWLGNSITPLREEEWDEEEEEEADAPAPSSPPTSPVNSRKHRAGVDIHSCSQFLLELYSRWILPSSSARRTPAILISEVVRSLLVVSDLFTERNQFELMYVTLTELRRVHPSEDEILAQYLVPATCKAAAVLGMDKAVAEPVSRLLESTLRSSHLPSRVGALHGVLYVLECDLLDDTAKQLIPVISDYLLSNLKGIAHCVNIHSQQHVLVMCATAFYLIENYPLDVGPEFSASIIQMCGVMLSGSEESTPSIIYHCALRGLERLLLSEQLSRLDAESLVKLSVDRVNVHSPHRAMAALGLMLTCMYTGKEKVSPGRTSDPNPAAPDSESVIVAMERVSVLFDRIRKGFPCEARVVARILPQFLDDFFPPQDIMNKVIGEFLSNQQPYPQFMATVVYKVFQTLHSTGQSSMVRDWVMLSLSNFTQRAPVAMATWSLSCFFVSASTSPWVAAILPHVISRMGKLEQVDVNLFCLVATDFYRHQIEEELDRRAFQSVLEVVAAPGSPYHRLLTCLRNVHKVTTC

[21] = rescue of PC12 cells from polyQ htt toxicity – LDH release (AID 1610); settings: PC12 mutant huntingtin toxicity, final LDH at 4 uM, stronger effect = lower value
[22] = compounds altering viability of human ES cells (AID 493140); settings: human embryonic stem cell survival screen; stronger effect = higher value;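 also: cells exposed to compounds for four days before counting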
[23] = MELAS cybrid and Rieske KO viability enhancers – cell-based, MELAS cybrids, Rieske KO mouse fibroblasts, CellTiter-Glo, primary screen (AID 1508586;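 active = mean z-score across replicates of 1.96 or higher in either the MELAS or the Rieske mutant cell line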;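 also: z relative to plate mean and SD of compound and empty wells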); settings: low glucose
[24] = measured here: epithelial PC-3E GFP cell survival
[25] = measured here: mesenchymal TEM4-18 mCherry cell survival
[26] = counts scaled to control wells, 1 = unselective
[27] = measured here: relative caspase fold change +Dox/-Dox
[28] = measured here: total cells with miR-34 induction, stronger effect = lower value
[29] = measured here: total cells without miR-34 induction

CC1=C2CCC3C(CC[C@]4(C)C(=O)CCC34)[C@@]2(C)CCC1=O (stereo not given in full)
parasite load remaining [1]: 48.4% (inactive)
viability [1]: 85.7%
red/green cell ratio (normalised) [2]: 0.88 (inactive)
normalised cell number [2, 24]: 1.27
normalised cell number [2, 25]: 1.12
activity remaining [3]: 104% (inactive)

C[C@@H]1O[C@@H](O[C@H]2CC[C@]3(C=O)C4CC[C@]5(C)[C@@H](C6=CC(=O)OC6)CC[C@]5(O)C4CC[C@]3(O)C2)[C@H](O)[C@H](O)[C@H]1O (stereo not given in full)
parasite load remaining [1]: 3.9% (inactive)
viability [1]: 51%
red/green cell ratio (normalised) [2]: 0.21 (inactive)
normalised cell number [2, 24]: 0.1
normalised cell number [2, 25]: 0.02
activity remaining [3]: 95.5% (inactive)

O=c1cccc2n1C[C@H]1CNCC2C1
parasite load remaining [1]: 64.2% (inactive)
viability [1]: 103%
red/green cell ratio (normalised) [2]: 0.78 (inactive)
normalised cell number [2, 24]: 1.31
normalised cell number [2, 25]: 1.02
activity remaining [3]: 107% (inactive)

CCCCC[C@H]1C(=O)O[C@H](C)[C@H](NC(=O)c2cccc(NC=O)c2O)C(=O)O[C@@H](C)[C@@H]1OC(=O)CC(C)C
EC50 [4]: 300 nM (active)
inhibition [5]: 29.9%
score [6]: 0.73
rescue above control [7]: -18
cytochrome c release ratio [8]: 0.26
inhibition of aggregation [9]: 7.32%
glutamate uptake change [10]: 3.11%
aggregation suppression score [11]: 0.0257
red/green cell ratio (normalised) [2]: 0.71 (inactive)
normalised cell number [2, 24]: 0.78
normalised cell number [2, 25]: 0.55
activity remaining [3]: 111% (inactive)
luciferase signal [12]: 60 AU (inactive)

O=C(O)Cc1cnc[nH]1
period change [13]: 0.01 h (inactive)
inhibition [14]: -1% (inactive)
fluorescence ratio (interference) [15]: 1 (inactive)
red/green cell ratio (normalised) [2, 26]: 0.87 (inactive)
normalised cell number [2, 24]: 1.11
normalised cell number [2, 25]: 0.97
remaining activity [16]: 121% (inactive)
fold change ([17]; stronger effect = lower value): 0.943 (inactive)
fold change [17, 27]: 1.63
cell count [17, 28]: 10100
cell count [17, 29]: 10700
outcome [18]: inactive
z-score [19]: -0.12 (inactive)

CC(C)=CCCC1(C)C=Cc2c(O)c3c(c(CC=C(C)C)c2O1)OC12C(=CC4CC1C(C)(C)OC2(C/C=C(/C)C(=O)O)C4=O)C3=O (stereo not given)
inhibition [5]: 78.5%
aggregation ratio [20]: 0.274
score [6]: 0.45
rescue above control [7]: -1.66
cytochrome c release ratio [8]: 3.17
inhibition of aggregation [9]: 100%
normalised LDH release [21]: 0.491
glutamate uptake change [10]: -92.9%
aggregation suppression score [11]: 0.449
red/green cell ratio (normalised) [2]: 1.03 (inactive)
normalised cell number [2, 24]: 1.09
normalised cell number [2, 25]: 1.13
activity remaining [3]: 120% (inactive)

c1cncc(C2CCCCN2)c1 (stereo not given)
survival [22]: 6.5 (inactive)
red/green cell ratio (normalised) [2, 26]: 0.98 (inactive)
normalised cell number [2, 24]: 1.09
normalised cell number [2, 25]: 1.07
activity remaining [3]: 102% (inactive)
luciferase signal [12]: 20 AU (inactive)

C[C@H](N)[C@H](O)c1ccccc1
parasite load remaining [1]: 65.1% (inactive) and 27.2% (inactive)
viability [1]: 97.7% and 73%
red/green cell ratio (normalised) [2]: 1.19 (inactive)
normalised cell number [2, 24]: 0.91
normalised cell number [2, 25]: 1.08
fold change ([17]; stronger effect = lower value): 0.856 (inactive) and 0.884 (inactive)
fold change [17, 27]: 0.745 and 1.02
cell count [17, 28]: 11600 and 9670
cell count [17, 29]: 13500 and 10900
z-score ([23]; MELAS cybrid survival, CellTiter-Glo 48 h, stronger effect = higher value): -0.606 (inactive)
z-score ([23]; Rieske KO mouse fibroblast survival, CellTiter-Glo 72 h): -1.57
z-score [19]: -0.235 (inactive)
